Data on 9 molecules can be found in PubChem BioAssay (NCI).

Test systems include NCI-H23 lung; NCI-H226 lung; NCI-H322M lung; HOP-62 NSCLC; NCI-H460 lung; HOP-92 NSCLC; NCI-H522 lung; A549/ATCC NSCLC; 786-0 renal; COLO 205 colon; DU-145 prostate; K-562 leukemia; MALME-3M melanoma; MDA-MB-231 breast; SF-268 CNS; SF-295 CNS; SF-539 CNS; M14 melanoma.
What all share (assay): NCI-60 one-dose screen, 48 h (100 = growth as untreated, 0 = no growth, -100 = all killed)
Holding throughout (conditions): 10 µM unless noted

This is part of a sample that, as a whole, favours compounds with a hit. Of some 83,000 tested, about 20% had one in any assay.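 Compound tested at a single concentration for 48 hours in 96-well plates; a percent growth value below 10 was scored as active.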 A number with no mark means an inactive call. Active and inactive are the calls of the source.

`NC(=O)c1n[nH]n2c1nc(=O)c1c3c(sc12)CCCC3`: the growth in the experiment with NCI-H23 lung was 101%; in the experiment with NCI-H226 lung, 91.4%; in the experiment on NCI-H322M lung it was 101%; in the experiment with HOP-62 NSCLC, 96.5%; with NCI-H460 lung, 109%; in the experiment on HOP-92 NSCLC, 91.7%. For the same molecule, the growth with NCI-H522 lung was 102%; in the experiment on A549/ATCC NSCLC it was 92.7%; in the experiment with 786-0 renal it was 106%; with COLO 205 colon, 103%; with DU-145 prostate it was 110%; in the experiment on K-562 leukemia it was 89.5%. For the same molecule, the growth is 109% in the experiment on MALME-3M melanoma; 101% with MDA-MB-231 breast; 105% in the experiment on SF-268 CNS; 102% in the experiment with SF-295 CNS; 102% in the experiment on SF-539 CNS; 98% in the experiment on M14 melanoma.
Take `CCOC(=O)C1=C(C)N=C2Sc3cccc(OC)c3N2[C@H]1c1ccccn1`: the growth was 86.9% in the experiment with NCI-H23 lung; 84.9% with NCI-H226 lung; 96.4% with NCI-H322M lung; 80.6% with HOP-62 NSCLC; 105% in the experiment on NCI-H460 lung; 93.3% in the experiment on HOP-92 NSCLC. In addition, the growth in the experiment on NCI-H522 lung is 81.2%; in the experiment with A549/ATCC NSCLC, 94%; with 786-0 renal, 113%; with COLO 205 colon it was 103%; in the experiment with DU-145 prostate, 105%; in the experiment with K-562 leukemia, 101%. For the same molecule, the growth is 91.2% in the experiment with MALME-3M melanoma; 90.6% with MDA-MB-231 breast; 94.2% with SF-268 CNS; 101% with SF-295 CNS; 103% in the experiment with SF-539 CNS; 103% in the experiment on M14 melanoma.
Consider `CCC1(/C=N/NC(N)=S)NC(=O)NC1=O` (configuration not stated), for which the growth in the experiment on NCI-H23 lung was 99.2%; in the experiment with NCI-H226 lung it was 96.6%; in the experiment on NCI-H322M lung it was 106%; in the experiment with HOP-62 NSCLC, 78.8%; in the experiment on NCI-H460 lung, 109%; in the experiment on HOP-92 NSCLC, 95.5%. Moreover, the growth was 83.2% in the experiment on NCI-H522 lung; 62.5% with A549/ATCC NSCLC; 105% in the experiment on 786-0 renal; 111% with COLO 205 colon; 112% with DU-145 prostate; 109% with K-562 leukemia. For the same molecule, the growth with MALME-3M melanoma is 107%; with MDA-MB-231 breast, 102%; in the experiment with SF-268 CNS it was 106%; with SF-295 CNS it was 107%; in the experiment on SF-539 CNS it was 109%; in the experiment on M14 melanoma it was 103%.
Regarding `CC1(/C=N/NC(N)=S)NC(=O)NC1=O` (configuration not stated), the growth was 98% with NCI-H23 lung; 95.1% with NCI-H226 lung; 107% with NCI-H322M lung; 78.5% in the experiment on HOP-62 NSCLC; 105% with NCI-H460 lung; 92.5% in the experiment with HOP-92 NSCLC. In addition, the growth with NCI-H522 lung was 71.2%; in the experiment with A549/ATCC NSCLC, 72.4%; in the experiment with 786-0 renal it was 105%; in the experiment with COLO 205 colon, 98.7%; in the experiment on DU-145 prostate, 107%; in the experiment on K-562 leukemia, 89.4%. Also, the growth with MALME-3M melanoma is 107%; in the experiment with MDA-MB-231 breast, 99.2%; in the experiment on SF-268 CNS it was 102%; in the experiment with SF-295 CNS, 108%; in the experiment on SF-539 CNS, 110%; with M14 melanoma, 103%.
As for `CSC1=C(N)C(=O)c2[nH]cc(CO)c2C1=N`, the growth was -29.3% (active) with NCI-H23 lung; -65.3% (active) with NCI-H226 lung; -97.2% (active) in the experiment on NCI-H322M lung; -72.1% (active) in the experiment with HOP-62 NSCLC; -59.2% (active) with NCI-H460 lung; -71.7% (active) with HOP-92 NSCLC. In addition, the growth was -43.4% (active) in the experiment on NCI-H522 lung; -57.4% (active) in the experiment with A549/ATCC NSCLC; -70.1% (active) in the experiment on 786-0 renal; -77.6% (active) with COLO 205 colon; -94.8% (active) in the experiment with DU-145 prostate; -24.1% (active) in the experiment on K-562 leukemia. Further, the growth is -96.1% (active) in the experiment on MALME-3M melanoma; 2.56% (active) in the experiment on MDA-MB-231 breast; -69.4% (active) with SF-268 CNS; -97.1% (active) with SF-295 CNS; -96.2% (active) in the experiment on SF-539 CNS; -83.5% (active) in the experiment with M14 melanoma.
For the molecule `CC(=O)C(C(C)=O)C(c1ccccc1)C(C(C)=O)C(C)=O`, the growth in the experiment with NCI-H23 lung was 98.6%; in the experiment with NCI-H226 lung, 90.9%; with NCI-H322M lung, 99.7%; in the experiment on HOP-62 NSCLC, 98.4%; with NCI-H460 lung, 105%; in the experiment with HOP-92 NSCLC, 97.5%. The growth in the experiment on NCI-H522 lung is 91.7%; in the experiment with A549/ATCC NSCLC, 89.3%; with 786-0 renal, 97.2%; in the experiment with COLO 205 colon, 104%; in the experiment on DU-145 prostate, 108%; in the experiment with K-562 leukemia, 95.9%. Also, the growth with MALME-3M melanoma was 108%; with MDA-MB-231 breast, 97.5%; in the experiment with SF-268 CNS it was 108%; in the experiment on SF-295 CNS, 96.7%; with SF-539 CNS, 101%; with M14 melanoma it was 96.5%.
`CC[n+]1c(/C=C/C=C2\N(C)c3ccccc3C2(C)C)sc2ccccc21`: the growth in the experiment on NCI-H23 lung is 20%; in the experiment with NCI-H226 lung, 20%; with NCI-H322M lung, 25.6%; in the experiment with HOP-62 NSCLC, 11.7%; in the experiment with NCI-H460 lung, 7.56% (active); in the experiment on HOP-92 NSCLC, -3.67% (active). For the same molecule, the growth with NCI-H522 lung is 9.12% (active); in the experiment on A549/ATCC NSCLC it was 11.9%; in the experiment on 786-0 renal, 14.8%; with COLO 205 colon, -59.2% (active); in the experiment with DU-145 prostate it was 20.3%; with K-562 leukemia it was 2.44% (active). Also, the growth with MALME-3M melanoma is 13.6%; with MDA-MB-231 breast it was 8.67% (active); in the experiment with SF-268 CNS, 25.6%; in the experiment with SF-295 CNS, -6.72% (active); in the experiment with SF-539 CNS it was 19.9%; in the experiment on M14 melanoma it was 12.6%.
Regarding `CC(C)c1ccc(/C=N/Nc2nc3ccccc3s2)cc1`, the growth in the experiment on NCI-H23 lung was 80.4%; in the experiment with NCI-H226 lung, 81.7%; in the experiment with NCI-H322M lung it was 96%; in the experiment with HOP-62 NSCLC, 87.8%; in the experiment with NCI-H460 lung, 95.2%; in the experiment with HOP-92 NSCLC, 82.5%. Besides, the growth in the experiment on NCI-H522 lung is 85%; with A549/ATCC NSCLC, 85.8%; in the experiment on 786-0 renal, 108%; in the experiment with COLO 205 colon, 88.5%; in the experiment with DU-145 prostate it was 101%; with K-562 leukemia it was 85.5%. The growth was 62.9% in the experiment on MALME-3M melanoma; 81.6% with MDA-MB-231 breast; 99.2% in the experiment with SF-268 CNS; 98.5% in the experiment with SF-295 CNS; 103% in the experiment with SF-539 CNS; 94.5% in the experiment with M14 melanoma.
For `NC1=Nc2ccccc2N(O)N1`, the growth was 102% with NCI-H23 lung; 98.2% in the experiment on NCI-H226 lung; 96.8% in the experiment with NCI-H322M lung; 80.9% in the experiment on HOP-62 NSCLC; 110% with NCI-H460 lung; 107% in the experiment on HOP-92 NSCLC. For the same molecule, the growth in the experiment with NCI-H522 lung was 71.7%; with A549/ATCC NSCLC it was 74.3%; in the experiment with 786-0 renal it was 101%; in the experiment with COLO 205 colon, 105%; with DU-145 prostate, 113%; in the experiment on K-562 leukemia, 96.7%. In addition, the growth in the experiment on MALME-3M melanoma was 97%; with MDA-MB-231 breast, 102%; with SF-268 CNS, 98.1%; with SF-295 CNS it was 102%; in the experiment on SF-539 CNS it was 96.3%; with M14 melanoma it was 103%.
